PubChem BioAssay (NCATS)
Where “and” joins values, the source holds several entries; their conditions need not be identical. Equal values may be shown once. Results filed as inconclusive are left out. Where a call stands in place of a potency, no number is given. Calls of active or inactive are those of the source. Calls come from the whole dose curve. Square brackets hold non-standard residues; d marks the D form. Peptide text beside a SMILES is read from it. * marks the point of attachment. Benzoyl(4-tBu) = CC(C)(C)c1ccc(C(=O)*)cc1; Lys(Et2) = CCN(CC)CCCC[C@H](N)C(=O)O

Legend:
[1] = Cytotoxicity counterscreen for inhibitors of SARS-CoV-2 cell entry (AID 1645845); conditions: outcome: dose series up to 57.1 µM unless noted; note: nearly all actives have a fitted effect of over 50% in size
In short: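 48 h compound treatment (after 1 h preincubation), HEK293-ACE2 cells, 37 C/5% CO2; ATP luminescence endpoint; normalized to cell wells and media blanks.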

[2] = Primary qHTS to identify inhibitors of SARS-CoV-2 cell entry (AID 1645846); conditions: SARS-CoV-2 pseudovirus cell entry assay, luminescence; activity change, negative = inhibition: at 57.1 µM (top of the series) unless noted; note: nearly all actives have a fitted effect of over 45% in size
In short: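 HEK293 cells stably expressing human ACE2, pre-treated 1 h with compound, then infected with MLV particles pseudotyped with Wuhan-Hu-1 spike (C-terminal 19-aa truncation). Luciferase luminescence after 48 h at 37 °C, normalised to spike PP and bald PP.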
Potency is the fitted concentration of half-maximal effect.

Structure (SMILES)	Potency [1]	activity change, negative = inhibition [2]	Potency [2]	activity change, negative = cytotoxicity [1]
C[C@H](Nc1ncnc2nc[nH]c12)c1cc2ccc(F)cc2nc1-c1ccccn1	inactive	-9.43%		
CC(=O)N1CCN(c2ccc(NC(=O)Cc3cnc(-c4ccnc(F)c4)c(C)c3)nc2)CC1	inactive	0.388%		
CN(C(=O)CNC(=O)/C=C/c1cccc(Cl)c1)C1CCS(=O)(=O)CC1	inactive	-2.44%		
CC(C)C(N)C(=O)OCC(CO)OCn1cnc2c(=O)[nH]c(N)nc21 (stereo not given)	inactive	-6.77%		
CC(C)(O)c1coc(S(=O)(=O)NC(=O)Nc2c3c(cc4c2CCC4)CCC3)c1	inactive		inactive	
CC1Cc2ccccc2N1C(=O)Cc1nc(N2CCOCC2)cc(=O)[nH]1 (stereo not given)	inactive	-26.2%		
O=C1CC(c2c[nH]c3ccc(F)cc23)C(=O)N1 (stereo not given)	inactive	1.8%		
Nc1ncnc2c1c(COc1cccc(Cl)c1)nn2C1CCOCC1	inactive		inactive	
CC(C)NC(=O)C1CCC(n2c(NC(=O)c3ccc(F)cc3)nc3ccc(CN4CCC(C(C)(C)O)CC4)cc32)CC1 (stereo not given)	inactive	-10.3% [at 27.1 µM]		
CN[C@@H](C)C(=O)N[C@H](C(=O)N1CCC[C@H]1C(=O)Nc1sc(-c2ncco2)nc1-c1ccccc1)C1CCCCC1	inactive		inactive	
CNC(=O)c1c(C)oc2cc(Oc3ncnc4cc(OC)c(OC)cc34)ccc12	inactive		inactive	
Cc1[nH]nc2ncc(C(=O)N3CCC[C@H]3c3ccc(Cl)cc3)cc12	inactive	-17.3%		
CC(=O)N[C@H]1CSSC[C@@H](C(N)=O)NC(=O)[C@H](C(C)C)NC(=O)[C@H](C)NC(=O)[C@H](Cc2cnc[nH]2)NC1=O	inactive		inactive	
CC1(C)CC[C@]2(C(=O)O)CC[C@]3(C)C(=CC[C@@H]4[C@@]5(C)C[C@@H](O)[C@H](O)C(C)(C)[C@@H]5CC[C@]43C)[C@@H]2C1	inactive		inactive	
COc1ccc(-c2oc3ncnc(N)c3c2-c2ccc(NC(=O)Nc3cc(C(F)(F)F)ccc3F)cc2)cc1	inactive	0.997%		
O=C(NCC(=O)N1CCCC1)Nc1ccc2cnccc2c1	inactive	-15.6%		
Fc1ccc(-c2nc(-c3ccccc3F)[nH]c2-c2ccncc2)cc1	inactive	-6.32%		
COc1cccc(-c2c(C)n(Cc3c(F)cccc3C(F)(F)F)c(=O)n(C[C@H](NCCCC(=O)O)c3ccccc3)c2=O)c1F	inactive	-17.5% and -28.9%		
CCOC(=O)c1ccnc(CNCC(=O)N(CC)CCN(C)C)c1	inactive	-19.4%		
O=C(NCCCNc1nc(Nc2cccc(CN3CCOCC3)c2)ncc1C1CC1)C1CCC1	inactive		inactive	

Structure (SMILES)	Potency [1]	activity change, negative = inhibition [2]	Potency [2]	activity change, negative = cytotoxicity [1]
C=Cc1cc(O)cc2nc(-c3ccc(O)c(F)c3)oc12	inactive	-0.0201%		
COc1cc(OC)c2c(=O)[nH]c(-c3cc(C)c(OCCO)c(C)c3)nc2c1	inactive		inactive	
COc1ccc([C@@H]2CC(=O)c3c(O)cc(O[C@@H]4O[C@H](CO[C@@H]5O[C@@H](C)[C@H](O)[C@@H](O)[C@H]5O)[C@@H](O)[C@H](O)[C@H]4O)cc3O2)cc1O	inactive		inactive	
CN(C)c1cccc(-c2c3c(=O)n(-c4ccccc4Cl)[nH]c3cc(=O)n2C)c1	inactive	-19.6%		
Cc1noc(-c2ccc(-c3ccc(C4(C(=O)O)CC4)cc3)cc2)c1NC(=O)O[C@H](C)c1ccccc1	inactive		35.5 µM (active)	
CC1=C2[N-][C@H]([C@H](CC(N)=O)[C@@]2(C)CCC(=O)NC[C@@H](C)OP(=O)([O-])O[C@H]2[C@@H](O)[C@@H](n3cnc4cc(C)c(C)cc43)O[C@@H]2CO)[C@]2(C)N=C(C(C)=C3N=C(C=C4N=C1[C@@H](CCC(N)=O)C4(C)C)[C@@H](CCC(N)=O)[C@]3(C)CC(N)=O)[C@@H](CCC(N)=O)[C@]2(C)CC(N)=O.O.[Co+2]	inactive	-20.3%		
CC(C)(O)[C@H]1CC[C@@](C)([C@H]2[C@@H](O)C[C@@]3(C)[C@@H]4C[C@H](O[C@@H]5O[C@H](CO)[C@@H](O)[C@H](O)[C@H]5O)[C@H]5C(C)(C)[C@@H](O[C@@H]6OC[C@@H](O)[C@H](O)[C@H]6O)CC[C@@]56C[C@@]46CC[C@]23C)O1	inactive		inactive	
CN[C@@H](C)C(=O)N[C@H](C(=O)N1CCC[C@H]1c1nc(C(=O)c2ccc(F)cc2)cs1)C1CCCCC1	inactive	-6.26%		
Cc1nc(NC(=O)N2CCC[C@H]2C(N)=O)sc1-c1csc(C(C)(C)C)n1	inactive		inactive	
COC(=O)C1=C(C)NC(c2ncc(F)cc2F)=N[C@H]1c1ccc(F)cc1Cl	inactive		inactive	
C[C@@H]1C(=O)OC2[C@H](O)[C@]34[C@H]5C[C@@H](C(C)(C)C)[C@]36[C@@H](OC(=O)[C@@H]6O)O[C@@]4(C(=O)O5)[C@]21O (stereo not given in full)	inactive	-20.5%		
CCC(=O)O[C@]1(C(=O)CO)CC[C@H]2[C@@H]3CCC4=CC(=O)CC[C@]4(C)[C@H]3CC[C@@]21C	inactive		inactive	
COc1ncc(Nc2ncc([C@H](C)N3CCN(S(C)(=O)=O)CC3)cc2-c2nc(C)nc(N)n2)cc1F	inactive	-47.8%		
CCN(CC)CCCC[C@H](NC(=O)[C@H](CC(C)C)NC(=O)[C@H](C)NC(=O)[C@H](Cc1ccccc1)NC(=O)c1ccc(C(C)(C)C)cc1)C(=O)N[C@@H](CO)C(=O)OC ({Benzoyl(4-tBu)}-FAL[Lys(Et2)]S-OMe)	inactive		inactive	
CC(C)(C)C(=O)CN1C(=O)[C@H](NC(=O)Nc2cccc(C(=O)O)c2)CN(C2CCCCC2)c2ccccc21	inactive	-4.52%		
Nc1ncnc2c1ncn2[C@@H]1O[C@H](CO)C[C@H]1O	inactive	-13%		
O=C1OC(COc2ccccc2[N+](=O)[O-])CC1Cc1ccccc1 (stereo not given)	inactive	-2.39%		
NC(=O)c1cc(F)cc2c1C(=O)N(C1CCN(C3CCC(F)(F)CC3)CC1)C2	inactive	-24%		
N[C@@H](CCC(=O)O)C(=O)N[C@@H](Cc1c[nH]c2ccccc12)C(=O)O (H-Glu-Trp-OH)	inactive		inactive	
COc1cc([C@@H](CC(=O)O)c2ccc(C)c(CN3C[C@@H](C)Oc4ccccc4S3(=O)=O)c2)cc2nnn(C)c12	inactive	2.13%		

Structure (SMILES)	Potency [1]	activity change, negative = inhibition [2]	Potency [2]	activity change, negative = cytotoxicity [1]
COc1cc2c(cc1OCCCN1CCCC1)N=C(N)C21CCC1	inactive	-8.97%		
C[C@@H](O)[C@@H]1NC(=O)[C@H](CCCCN)NC(=O)[C@@H](Cc2c[nH]c3ccccc23)NC(=O)[C@H](Cc2ccccc2)NC(=O)[C@@H](NC(=O)[C@H](N)Cc2ccccc2)CSSC[C@@H](C(=O)N[C@H](CO)[C@@H](C)O)NC1=O	inactive	-12.9% [at 27.1 µM]		
N#Cc1ccnc(Nc2cc(C3CCN(C4COC4)CC3)cc(N3CCC(F)(F)C3)n2)c1	8.91 µM (active)		3.16 µM (active)	
CC(C)[C@@H](CS(=O)(=O)C(C)C)N1C(=O)[C@@](C)(CC(=O)O)C[C@H](c2cccc(Cl)c2)[C@H]1c1ccc(Cl)cc1	inactive	-11.9%		
O=C(O)CNC(=O)c1nc(Cl)c2ccccc2c1O	inactive	-5.6%		
COc1ccc(Cl)cc1-c1cc(=O)[nH]c(=S)n1CC(N)=O	inactive	4.69%		
Cc1cc(OCc2nnc(SC3CCCC3)n2-c2cccnc2)ccc1-c1ccc(S(C)(=O)=O)cc1	inactive	-22.4%		
Cc1cc(O[C@@H](CCC(F)(F)F)c2ccc(C(=O)NCCC(=O)O)cc2)cc(C)c1-c1ccc(C(C)(C)C)cc1	inactive	-0.0119%		
O=C(Nc1ccc(-c2ccnc(Nc3ccc(N4CCOCC4)cc3)n2)cc1)C1CCCN1 (stereo not given)	inactive	-3.33%		
COc1c(C)cc(NC(=O)c2nn(Cc3ccc(F)cc3)c3c2CN(C(=O)c2ccc[nH]2)C[C@]3(C)C(N)=O)cc1C	inactive		inactive	
Cn1cc(-c2ccc(F)c(C(F)(F)F)c2)nc1C1CCN(c2ncnc3[nH]ncc23)CC1	inactive		inactive	
COCCNc1cc(NC(=O)N2CCCc3cc(CN4CCN(C)CC4=O)c(C=O)nc32)ncc1C#N		-9.55% [at 11.3 µM]		2.9% [at 11.3 µM] (inactive)
Cc1cc(I)ccc1Nc1c(C(=O)NOCC2CC2)cc(F)c(F)c1F	17.8 µM (active)		12.6 µM (active)	
COc1cc2ncnc(Oc3cccc(NC(=O)Nc4cc(C(C)(C)C(F)(F)F)on4)c3)c2cc1OC	inactive	-20.7%		
Cc1ccccc1-n1nc(-c2c(-c3ccc(F)cc3)nn3c2NC[C@@H](CO)C3)ccc1=O	inactive	-24.3%		
Cc1c(-c2c(-c3ccc(F)o3)sc3ncnc(O[C@@H](Cc4ccccc4OCc4ccnn4CC(F)(F)F)C(=O)O)c23)ccc(OCCN2CCN(C)CC2)c1Cl	inactive	-7.93%		
CC1(C(=O)O)CCC2(C)CCC3(C)C(=CC(=O)C4C5(C)CCC(OC6OC(C(=O)O)C(O)C(O)C6OC6OC(C(=O)O)C(O)C(O)C6O)C(C)(C)C5CCC43C)C2C1 (stereo not given)	inactive		inactive	
CCc1nc(C(N)=O)c(Nc2ccc(N3CCC(N4CCN(C)CC4)CC3)c(OC)c2)nc1NC1CCOCC1	inactive		10 µM (active)	
CC(C)Cc1ccc([C@@H](C)C(=O)NS(C)(=O)=O)cc1	inactive	3.55%		
CC(=O)N1CCC(Nc2cc(C(=O)NC[C@H](O)CN3CCc4ccccc4C3)ncn2)CC1	inactive		inactive	
